Reference: PubChem BioAssay AID2253 (Southern Research Specialized Biocontainment Screening …, 2010)
About 1,300 (59%) of roughly 2,200 compounds were called active. So high a share suggests a set chosen from earlier hits. These entries were drawn from the full list. Results with a measured potency or affinity are listed apart. Values without a mark were called inactive. No rule for the calls is given here.

Assay: human monocytic cell viability reduction – S. typhimurium screen hits, cytotoxicity control for Salmonella PhoP regulon inhibitors, dose response (AID 2253)
Conditions: THP-1 viability, CellTiter-Glo luminescence, 72 h; series mostly up to 50 µM; viability: at the top concentration

| SMILES | viability |
| --- | --- |
| Cc1ccc(OCC(=O)N2CCN(S(=O)(=O)c3ccccc3)CC2)c([N+](=O)[O-])n1 | 106% |
| CCOC(=O)C(/C=C(\C#N)C(=O)OCC)=C(/N)N1CCN(c2c(C)cccc2C)CC1 | 82.1% |
| Cc1ccccc1NC(=S)N(CCCN1CCOCC1)Cc1ccccn1 | 113% |
| Brc1ccc2nc3c(n2c1)CCCC3 | 81.3% [at 25 µM] |
| CCCCn1c(NCCO)nc2ccccc21 | 96.2% |
| Nc1ccc(C(=O)OCc2nc3ccccc3[nH]2)cc1 | 87.7% |
| COc1c(F)c(F)cc2c(=O)c(C(=O)O)cn(C3CC3)c12 | 96.7% |
| O=C(Cn1nc(C(F)(F)F)c2c1CCCCC2)N1CCOCC1 | 98.2% |
| CCCNC(=O)COC(=O)CCC(=O)c1ccc(F)cc1 | 92.6% |
| O=C(c1cc2ncc(Br)cn2n1)N1CCOCC1 | 99.4% |
| C(=N\N1CCN(C2c3ccccc3-c3ccccc32)CC1)/c1cccs1 | 94.6% |
| CCn1cc(C(=O)O)c(=O)c2cnc(N3CCN(C(=S)NC(=O)c4ccc(Cl)cc4)CC3)nc21 | 81% |
| CCOc1ccc(-c2noc(CCCC(N)=O)n2)cc1OC | 102% |
| COc1c(N2C[C@@H]3CCCN[C@@H]3C2)c(F)cc2c(=O)c(C(=O)O)cn(C3CC3)c12 | 96.6% |
| N/C(=N\OC(=O)Cc1ccc(Cl)cc1)c1cccnc1 | 112% |
| COc1cccc(N=Cc2c[nH][nH]c2=O)c1 | 82.5% |
| Cc1cc2ncn(C3CC(=O)N(Cc4ccc(N5CCCC5=O)cc4)C3=O)c2cc1C (stereo not given) | 102% |
| CC(NC(=O)C1(C)CC1(Br)Br)C(C)(C)C (stereo not given) | 97.6% |
| CN1/C(=C/C2CC(=O)N(c3cccc4ccccc34)C2=O)C(C)(C)c2ccccc21 (stereo not given) | 86.7% |
| Cc1ccc(NC(=O)CCN2CCc3ccccc3C2)cc1 | 83.3% |
| O=C(OCCN1C(=O)c2ccccc2C1=O)c1ccc(S(=O)(=O)N2CCCCCC2)cc1 | 106% |
| CCCCCC(=O)Nc1ccc2ccccc2c1 | 94% |

| SMILES | viability |
| --- | --- |
| C/C(=N\NC(=O)c1c(Cl)c(C)nn1C)c1cccc(NC(=O)COc2ccc(Cl)cc2)c1 | 90.3% |
| O=S(=O)(NCc1ccccc1)c1cccc(S(=O)(=O)N2CCOCC2)c1 | 84.2% |
| O=C(Nc1ccc2oc(-c3ccc(Cl)c(Cl)c3)nc2c1)c1ncn[nH]1 | 90.1% |
| Nc1nc(N)nc(-c2ccccc2)n1 | 99.9% |
| Nc1cc(N)cc(-c2nc3ccccc3[nH]2)c1 | 90.1% |
| O=C(O)CCc1nn2c3ccccc3n(CCN3CCCCC3)c2nc1=O | 101% |
| COc1ccc(OCCSc2nnc(-c3ccc(OC)cc3)n2N)cc1 | 105% |
| C=CCn1c(SCCOc2ccc(OC)cc2)nnc1C(C)NC(=O)c1ccc(OC)cc1 (stereo not given) | 81.2% |
| CC(O)c1ccc(OCCN(C)c2ccccn2)cc1 (stereo not given) | 80.3% |
| COC(=O)c1ccc(COC(=O)c2ccccn2)cc1 | 103% |
| Cc1ccc(-n2ncc3c(N4CCN(c5ccccc5)CC4)ncnc32)c(C)c1 | 83.1% |
| COc1cc(NC(=O)CSc2nnnn2Cc2ccc3c(c2)OCO3)cc(OC)c1 | 82.7% |
| c1ccc(-c2cnn3nnnc3n2)cc1 | 92.2% |
| CCc1c(C)c2cc(Cl)c(O)c(CN(C)C)c2oc1=O | 101% |
| O=C(CCN1C(=O)c2ccccc2S1(=O)=O)Nc1ccc2c(c1)OCCO2 | 84.7% |
| CC(=O)c1c(N2CCN(C(=O)C3CCCO3)CC2)nc(=S)n(-c2ccccc2)c1C (stereo not given) | 98.6% |
| O=C(Nc1ccc(F)cc1)c1ccccc1F | 81.9% |
| COc1ccc(CCNC(=O)c2ccc(CN3CCOCC3)cc2)cc1 | 102% |
| O=C(CCN1C(=O)COc2ccccc21)NCCN1CCOCC1 | 107% |
| CC1(C)CC(=O)C(/C=N/c2ncccc2C(=O)O)=C(O)C1 | 91% |
| O=C(NC(CO)C(O)c1ccc([N+](=O)[O-])cc1)C(Cl)Cl (stereo not given) | 83.4% |
| Cc1ccc(-n2c(C)cc(-c3csc(N)n3)c2C)cc1 | 96.6% |

| SMILES | viability |
| --- | --- |
| Cc1cc(-c2csc(N)n2)c(C)n1C | 103% |
| Cc1ccccc1NC(=O)c1ccc(-n2cncn2)nc1 | 92.5% |
| O=C1C(c2ccc(F)cc2)N(Cc2ccc3c(c2)OCO3)C(=O)CN1C1CCCCCC1 (stereo not given) | 93% |
| Nc1ccc(Nc2ccccc2)c(Cl)c1 | 92.2% |
| C/C(=N\n1nnnc1Nc1ccccc1)c1ccc(N)cc1 | 93.7% |
| CCn1cc(C(=O)O)c(=O)c2cc(F)c(N3CCN(C(=S)NC(=O)c4ccccc4Cl)CC3)cc21 | 98.7% |
| CSCCC(NC(=O)c1cccc(C)c1)C(=O)OCC(=O)NC(=O)c1cccn1C (stereo not given) | 94.9% |
| COc1ccc(Cl)cc1-c1nc(SCC(N)=O)n[nH]1 | 91.2% |
| COC(=O)c1sccc1NC(=O)c1cccnc1 | 94.4% |
| CC(=O)Nc1ccc(OC(=O)c2cccnc2)cc1 | 81.9% |
| CC(=O)Nc1ccc(C(=O)Nc2nc(-c3cc(C)n(Cc4ccccc4)c3C)cs2)cc1 | 98% |
| Cc1cc(-c2csc(NC(=O)c3ccc(S(=O)(=O)N(C)C)cc3)n2)c(C)n1-c1ccccc1 | 106% |
| O=C(/C=C/c1ccco1)N/C(=C\c1ccccc1)C(=O)NCCc1nc2ccccc2[nH]1 | 81.4% |
| Cc1ccc2c(CN3CCC(C)CC3)cc(=O)oc2c1 | 94.1% |
| N#Cc1nc(-c2ccco2)oc1NCCCN1CCOCC1 | 108% |
| N#CC1=C(N)SC(N)=C(C#N)C1c1ccc([N+](=O)[O-])cc1 | 101% |
| CC1CCCCN1CCNS(=O)(=O)c1ccc2c(c1)oc(=O)n2C (stereo not given) | 100% |
| Cn1nnnc1SCC(=O)NC1CCCCC1 | 88% |
| CC1(C)CC(=O)C2=C(C1)N(Cc1ccccc1)C(=O)C2(O)C(F)(F)F (stereo not given) | 93.4% |
| C/C(=N/Nc1nc(-c2ccc(Cl)cc2)cs1)c1cccs1 | 86.8% [at 12.5 µM] |
| CCc1c(C)c2cc(Cl)c(O)c(CN3CCCCC3)c2oc1=O | 100% |
| O=C(CCc1ccccc1)Nc1nc2ccc(S(=O)(=O)N3CCOCC3)cc2s1 | 85.6% [at 25 µM] |

| SMILES | viability |
| --- | --- |
| O=C(NCc1cn2ccsc2n1)Nc1ccc(Cl)cc1 | 81.7% |
| COc1ccccc1CNc1nc2nc(C)c(C)c(=O)n2[nH]1 | 95.3% |
| O=C(c1cnsn1)N1CCN(c2ccccc2)CC1 | 81.3% |
| O=C1CC(c2ccccc2)n2nc(NC(=O)c3ccccc3)nc2N1 (stereo not given) | 89.1% |
| Cc1nc(N2CCN(c3ccccc3)CC2)nc2c1C(=O)CC(C)C2 (stereo not given) | 91.5% |
| CCC(CC)NC(=O)COC(=O)c1ccc(OCC(=O)Nc2ccccc2OC)c(OC)c1 | 89.9% |
| Cc1ccc(CNC(=O)Nc2cccs2)cc1 | 92.3% |
| CCn1c(=O)c(=O)[nH]c2cc(C(=O)NCC3CCCCC3)ccc21 | 94% |
| Oc1ccc(Nc2nc(-c3cccs3)cs2)cc1 | 93.4% |
| O=C1c2ccccc2C(=O)N1c1cccc(-c2csc(Nc3ccc4c(c3)OCO4)n2)c1 | 98.5% |
| Cc1nn2c(=O)cc(CSc3nc4ccccc4[nH]3)nc2s1 | 97.9% |
| Cn1c(COc2ccccc2)nnc1SCc1nc2ccccc2[nH]1 | 95.2% |
| c1ccc2[nH]c(CSc3nccs3)nc2c1 | 84.4% |
| O=C1NC(=O)C(=C2CCCCCC2)S1 | 90.7% |
| Cc1ncoc1C(=O)Nc1cccc(Cl)c1 | 99.8% |
| CS(=O)(=O)c1ccc([C@@H](O)[C@@H](CF)NC(=O)C(Cl)Cl)cc1 | 93% |
| CC(=O)C1=C(C)Nc2ncnn2C1c1ccccc1OCc1ccccc1 (stereo not given) | 84.5% |
| O=C(c1ccccc1)c1nc2ccccc2n(CCCn2c(=O)c(C(=O)c3ccccc3)nc3ccccc32)c1=O | 95% |
| COC(=O)CN1C(c2ccc(OC)cc2)=Nc2ccc(Cl)cc2C1c1ccccc1 (stereo not given) | 80.7% |
| CC[C@H]1OC(=O)[C@H](C)[C@@H](O[C@H]2C[C@@](C)(OC)[C@@H](O)[C@H](C)O2)[C@H](C)[C@@H](O[C@@H]2O[C@H](C)C[C@H](N(C)C)[C@H]2O)[C@](C)(O)C[C@@H](C)CN(C)[C@H](C)[C@@H](O)[C@]1(C)O | 89.2% |
| CC[C@H]1OC(=O)[C@H](C)[C@@H](O[C@H]2C[C@@](C)(OC)[C@@H](O)[C@H](C)O2)[C@H](C)[C@@H](O[C@@H]2O[C@H](C)C[C@H](N(C)C)[C@H]2O)[C@](C)(O)C[C@@H](C)[C@@H]2N[C@@H](COCCOC)O[C@H]([C@H]2C)[C@]1(C)O | 82.6% |
| COc1ccccc1CC(=O)N1CCN(c2ccccn2)CC1 | 90.4% |

| SMILES | viability |
| --- | --- |
| COCC(=O)N(Cc1ccco1)c1nnc(C2CCOC2)s1 (stereo not given) | 99% |
| COc1ccc(OC)c(NC(=O)c2cc3c(Cl)nc4ccccc4c3s2)c1 | 95.3% |
| Cc1ccc2[nH]c3c(=O)n(CCc4cnc[nH]4)cnc3c2c1 | 86.3% |
| C=CCNc1nnc(Cl)c2ccccc12 | 85.3% |
| COc1ccc(C(=O)NCCC2=CCCCC2)cc1OC | 93.9% |
| O=P(Cc1cc[n+]([O-])cc1)(c1ccccc1)c1ccccc1 | 82.4% |
| NC(=S)c1cc2ccc(O)cc2oc1=O | 87.2% |
| O=C(NCc1cccs1)Nc1cccs1 | 90.7% |
| Cn1ncc(Br)c1C(=O)NCc1cccs1 | 92.8% |
| CC(C)=CCN1CCN(Cc2ccoc2)CC1CCO (stereo not given) | 94.6% |
| COc1ccc(NC(=O)CSc2nc(C)cs2)cc1OC | 93.2% |
| CSC(=NS(=O)(=O)c1ccccc1)SC | 80.6% [at 25 µM] |
| CCn1nc(C(=O)NCc2ccco2)c(Cl)c1Cl | 81.5% |
| O=C(NCc1ccco1)C1CC(=O)N(CCc2ccccc2)C1 (stereo not given) | 99.7% |
| O=C(CNc1ccccc1)Nc1ccc(F)cc1 | 87.7% |
| CCN(CC(=O)Nc1ccc(N2CCOCC2)cc1)Cc1nc2ccccc2c(=O)[nH]1 | 87.8% |
| Cc1c(C(c2cccc([N+](=O)[O-])c2O)c2c(C)n(C)n(-c3ccccc3)c2=O)c(=O)n(-c2ccccc2)n1C | 106% |
| Cc1ccc(CNC(=O)c2cccc(S(C)(=O)=O)c2)cc1 | 91.7% |
| CN(C)C(=O)c1cn(N(C)c2ncc(C(F)(F)F)cc2Cl)c(=O)c2ccccc12 | 100% |
| CCOc1cc(C2Nc3cccc4cccc(c34)N2)ccc1O | 106% |
| COc1cc(C2Nc3cccc4cccc(c34)N2)cc(OC)c1O | 94.5% |
| NC(=O)c1ccccc1NC(=O)/C=C/C(=O)O | 94% |
